# From PubChem
# Only some compounds are listed: those with a hit (about 6.7% of all), similar ones and a draw of the others.
# C diff growth = C. difficile growth inhibitors, primary screen, HTS. Clostridium difficile clinical isolate growth, OD600, 24 h; active compounds read low. 86,000 compounds, 0.25% hits. growth activity, negative = inhibition, % at 16 µg/mL (by protocol). AID 1259249, 2017;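 active means mean growth activity at or below -80% and every replicate also at or below -80%; inconclusive means mean at or below -80% but some replicate above -80%; inactive means mean growth activity above -80%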;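 further: 0% = DMSO wells and -100% = levofloxacin 16 µg/mL wells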
# T cruzi growth-1 = T. cruzi intracellular proliferation inhibitors, primary screen, cell-based, beta-gal Tulahuen parasites, NIH3T3 host, luminescence; T. cruzi beta-gal in NIH3T3, GalScreen luminescence, 90 h; inhibition, % at 8.34 µM; 77,000 compounds, 5.9% hits;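 active means mean inhibition above about 93%, with at least 55% of replicates each passing it, limit read from the data, passing the limit was not always enough; inconclusive means only one of those two conditions holds; inactive means neither condition holds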
# Pf Dd2 inh = P. falciparum Dd2 growth inhibitors, primary screen, SYBR Green fluorescence, single dose replicates | AID 1159554, 2015 | activity change, % at 10 µM | 72 h; active compounds read low | 94,000 compounds, 2.3% hits; in the data active means activity change below about -80%; inconclusive means no clear call, values can overlap the other calls
# T cruzi growth-2 = T. cruzi intracellular proliferation inhibitors, confirmation, cell-based, NIH3T3 host, beta-gal parasite, luminescence, cherry-pick; shares compounds with T cruzi growth-1; T. cruzi beta-gal in NIH3T3, GalScreen luminescence, 90 h; inhibition, % at 8.35 µM; 5,600 compounds, 72% hits; AID 651739, 2012;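 active means mean replicate inhibition above about 95% and at least 55% of replicates individually reaching it, limit read from the data; inconclusive means only one of the two criteria is met; inactive means neither criterion is met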
# T cruzi growth-3 = inhibitors of intracellular T. cruzi replication, confirmation, NIH3T3 host cells, beta-gal parasites, cherry-pick, set 2. 5,600 compounds, 21% hits. T. cruzi beta-gal in NIH3T3, GalScreen luminescence, 90 h. inhibition, % at 2.09 µM. shares compounds with T cruzi growth-1. AID 651740, 2012;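 active means mean inhibition above about 95%, with at least 55% of replicates also reaching it, limit read from the data; inconclusive means meets just one of the two conditions; inactive means meets neither condition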;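 further: plate controls were neutral control median for no effect and positive control median for full effect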
# NIH3T3 tox = cytotoxicity in mouse NIH/3T3 fibroblasts, confirmation, cytotoxicity control for T. cruzi proliferation inhibitor project, cell-based, cherry-pick, single point | NIH/3T3 viability, CellTiter-Glo ATP luminescence, 90 h | cytotoxicity (signal decrease), % at 8.35 µM | 5,600 compounds, 14% hits | shares compounds with T cruzi growth-1;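 active means mean signal decrease across replicates above about 35% based on untreated-well scatter, with enough replicates individually passing, limit read from the data; inconclusive means no rule stated though some were filed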;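 further: 0% = median of neutral control wells and 100% = median of positive control wells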
# NIH3T3 tox 2 = NIH/3T3 fibroblast cytotoxicity, confirmation, cytotoxicity control, cell-based, cherry-pick, single point, set 2; NIH/3T3 viability, CellTiter-Glo ATP luminescence, 90 h; inhibition, % at 24.9 µM; shares compounds with T cruzi growth-1; 5,600 compounds, 56% hits;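 active means mean loss of cell viability signal at or above a set limit, and enough replicates individually reaching it; inconclusive means meets only the mean limit or only the replicate share; inactive means meets neither condition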;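 further: 0% = median of neutral control wells and 100% = median of positive control wells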
# The depositor's hits bear a star; ? = inconclusive; · = no result given.
SMILES,C diff growth,T cruzi growth-1,Pf Dd2 inh,T cruzi growth-2,T cruzi growth-3,NIH3T3 tox,NIH3T3 tox 2
C[C@@H]1CN([C@@H](C)CO)C(=O)c2cc(-c3ccccc3F)cnc2O[C@@H]1CN(C)Cc1cccc(C(=O)O)c1,3,42,28,·,·,·,·
C[C@H](O)C#Cc1ccc2c(c1)O[C@@H](CN(C)C(=O)Nc1ccccc1)[C@@H](C)CN([C@H](C)CO)S2(=O)=O,5,64,-37,·,·,·,·
C[C@@H]1CN([C@@H](C)CO)C(=O)c2cc(C3=CCCC3)cnc2O[C@@H]1CN(C)Cc1cccc(F)c1,6,?,-19,110*,75,9,8
C/C=C/c1ccc2c(c1)O[C@H](CN(C)C(=O)Nc1ccc(C(F)(F)F)cc1)[C@H](C)CN([C@@H](C)CO)S2(=O)=O,3,?,-17,99*,62,46*,69*
COc1ccc(-c2ccc3c(c2)O[C@@H](CN(C)Cc2cccnc2)[C@@H](C)CN([C@H](C)CO)S3(=O)=O)cc1,-3,·,-48,·,·,·,·
C[C@@H]1CN([C@H](C)CO)C(=O)c2cc(N(C)C)ccc2O[C@@H](C)CCCCO[C@H]1CN(C)Cc1ccc(C(F)(F)F)cc1,22,120*,-23,99*,113*,7,106*
CCC(=O)N(CC1CCC1)C[C@H]1[C@H](c2ccccc2)[C@@H](CO)N1C(C)=O,-7,73,-6,·,·,·,·
C[C@@H]1CN([C@@H](C)CO)C(=O)c2cc(NC(=O)Nc3ccc(F)cc3)ccc2O[C@@H](C)CCCCO[C@@H]1CN(C)S(=O)(=O)c1cccs1,-3,-51,-71,·,·,·,·
COc1ccc(NC(=O)Nc2ccc3c(c2)[C@@H]2C[C@@H](CC(=O)N[C@@H](C)c4ccccc4)O[C@@H](CO)[C@@H]2O3)cc1,1,-7,-30,·,·,·,·
CCC(=O)N[C@@H]1CC[C@H](CCNS(=O)(=O)c2ccc(Cl)cc2)O[C@@H]1CO,2,·,-4,·,·,·,·
CCCNC(=O)N1CC2(CN(S(C)(=O)=O)C2)c2c(n(C)c3cc(OC)ccc23)[C@H]1CO,-4,·,9,·,·,·,·
C/C=C/c1ccc2c(c1)O[C@H](CN(C)C(=O)C1CCCCC1)[C@@H](C)CN([C@H](C)CO)S2(=O)=O,3,·,13,·,·,·,·
C[C@@H]1CN([C@H](C)CO)C(=O)Cc2cc(NC(=O)Nc3ccc4c(c3)OCO4)ccc2O[C@H]1CN(C)C(=O)NC1CCCCC1,-5,16,-13,·,·,·,·
CN(C)C(=O)c1ccc(-c2ccc3c(c2)[C@H]2[C@H](CCN2Cc2ccc4c(c2)OCO4)[C@@H](CO)N3)cc1,67,53,-54,·,·,·,·
C/C=C/c1ccc([C@H]2[C@H]3CN(S(=O)(=O)c4cccs4)CCCCN3[C@H]2CO)cc1,82,106*,6,106*,62,8,61*
COc1ccccc1CNC(=O)C[C@H]1CC[C@H]2[C@@H](COC[C@H](O)CN2Cc2cccc(-c3ccncc3)c2)O1,2,120*,·,98*,79,3,24
C[C@@H]1CCCCO[C@H](CN(C)C(=O)Nc2ccc(F)cc2)[C@@H](C)CN([C@H](C)CO)C(=O)c2cc(NC(=O)Cc3ccccc3)ccc2O1,1,55,-1,·,·,·,·
C/C=C/c1cnc2c(c1)C(=O)N([C@@H](C)CO)C[C@H](C)[C@H](CN(C)Cc1ccc(F)cc1)O2,5,114*,6,75,18,23,48*
